Test results taken from PubChem BioAssay AID623994 (NMMLSC, 2012).
Measured potencies and affinities stand elsewhere. Calls of active or inactive are those of the source.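 The calls were made as follows: active = compounds whose fitted concentration for half the maximal dye retention is below 100 µM; inactive = the rest.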

molecular target: Multidrug resistance protein CDR2 (Candida albicans (strain SC5314 / ATCC MYA-2876)) (UniProt P78595); experiment: blockers of Nile Red efflux by Candida CDR2 – S. cerevisiae AD1-8u, singleplex, Cherry Pick2 set, dose response (AID 623994); conditions: S. cerevisiae AD1-8u expressing CaCDR2, Nile Red efflux; series mostly up to 100 µM; Nile Red retention, efflux inhibition: at the top concentration
Sequence (P78595 whole entry, looked up): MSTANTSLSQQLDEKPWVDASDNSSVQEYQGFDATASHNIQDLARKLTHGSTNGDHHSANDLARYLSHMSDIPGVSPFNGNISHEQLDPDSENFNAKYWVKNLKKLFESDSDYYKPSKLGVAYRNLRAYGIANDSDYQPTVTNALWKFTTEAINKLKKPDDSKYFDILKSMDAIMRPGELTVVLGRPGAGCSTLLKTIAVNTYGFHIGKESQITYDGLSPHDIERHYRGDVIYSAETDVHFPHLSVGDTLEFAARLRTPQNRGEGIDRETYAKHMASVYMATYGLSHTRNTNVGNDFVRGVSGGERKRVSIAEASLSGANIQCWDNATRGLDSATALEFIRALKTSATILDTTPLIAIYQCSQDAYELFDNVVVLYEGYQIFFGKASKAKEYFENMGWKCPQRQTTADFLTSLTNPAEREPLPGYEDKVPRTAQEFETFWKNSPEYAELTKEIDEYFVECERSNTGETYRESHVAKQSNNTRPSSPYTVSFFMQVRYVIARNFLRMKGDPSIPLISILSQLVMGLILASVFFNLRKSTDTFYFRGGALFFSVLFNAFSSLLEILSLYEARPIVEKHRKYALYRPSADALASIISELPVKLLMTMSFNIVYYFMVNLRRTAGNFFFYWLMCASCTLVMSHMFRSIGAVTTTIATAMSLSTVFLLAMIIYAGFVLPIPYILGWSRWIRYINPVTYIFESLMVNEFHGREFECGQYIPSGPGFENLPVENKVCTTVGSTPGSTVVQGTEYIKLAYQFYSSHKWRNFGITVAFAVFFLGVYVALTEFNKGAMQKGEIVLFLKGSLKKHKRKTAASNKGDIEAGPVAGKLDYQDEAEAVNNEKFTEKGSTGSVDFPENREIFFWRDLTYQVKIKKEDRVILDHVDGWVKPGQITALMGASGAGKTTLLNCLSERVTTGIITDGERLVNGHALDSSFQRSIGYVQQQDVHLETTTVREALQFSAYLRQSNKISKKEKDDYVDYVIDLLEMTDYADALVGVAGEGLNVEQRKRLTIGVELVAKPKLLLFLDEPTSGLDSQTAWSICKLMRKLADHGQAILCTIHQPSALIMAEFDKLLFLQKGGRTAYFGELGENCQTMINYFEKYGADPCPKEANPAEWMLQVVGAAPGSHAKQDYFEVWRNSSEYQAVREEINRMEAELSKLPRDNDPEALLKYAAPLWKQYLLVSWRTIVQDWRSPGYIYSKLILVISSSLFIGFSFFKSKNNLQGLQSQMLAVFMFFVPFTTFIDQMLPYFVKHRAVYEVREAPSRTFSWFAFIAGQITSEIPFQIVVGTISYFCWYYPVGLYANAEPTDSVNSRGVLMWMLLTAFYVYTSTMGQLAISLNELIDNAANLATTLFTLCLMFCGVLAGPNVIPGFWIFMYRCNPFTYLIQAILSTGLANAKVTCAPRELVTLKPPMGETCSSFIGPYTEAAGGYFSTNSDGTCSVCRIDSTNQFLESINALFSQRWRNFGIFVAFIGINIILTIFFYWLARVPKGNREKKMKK

Nile Red retention, efflux inhibition, inactive:
Cc1ccc(C2CC(c3ccccc3)=NN2c2ccc(S(N)(=O)=O)cc2)cc1 (centres undefined) -8.26%, COc1ccc(N2CCN(C(=O)C3CCCN(c4ncnc5c4nc4n5CCCCC4)C3)CC2)cc1 (centres undefined) 0.54%, CCC(Cc1ccccc1)OC(=O)c1ccccc1C(=O)O (centres undefined) -3.71%, O=C(c1ccc2c(c1)OCO2)N1CCC2(CC1)Oc1ccc(F)cc1C(=O)C21CC(c2ccc(Cl)cc2)=NO1 (centres undefined) -1.29%, CCO[C@@H]1OC(C(=O)Nc2ccccc2)=C[C@H](c2ccc(Br)cc2)[C@H]1CCCO -0.14%, Nc1ccc(C(=O)OCCc2ccccc2)cc1 -1.89%, COc1ccc(C(=O)NC2CC(C)(C)Cc3c2cnn3-c2ccccc2)c(OC)c1 (centres undefined) -2.1%, O=C(Nc1ccccc1)C1=C[C@@H](c2ccc(C(F)(F)F)cc2)C[C@@H](OCCCCO)O1 1.83%, CCO[C@@H]1OC(C(=O)Nc2ccccc2)=C[C@H](c2ccccc2)[C@H]1CCCO -2.72%, COc1ccc(O)c(C(=O)c2cnc3c(c2)CN(C)C(=O)N3)c1 -9.23%, COc1cccc(N2CCN(C(=O)C3CCCN(c4ncnc5c4nc4n5CCCCC4)C3)CC2)c1 (centres undefined) -0.8%, COc1ccc(C(=O)OCCc2ccc(O)cc2)cc1 -3.92%, NS(=O)(=O)c1ccc(N2N=C(c3ccccc3)CC2c2cccc(Br)c2)cc1 (centres undefined) -8.65%, COc1cc(OC)c2ccc(=O)oc2c1C(CCN1CCCCC1)c1ccc(N(C)C)cc1 (centres undefined) -0.86%, COc1cccc(-c2sc3ccc(OC)cc3c2-c2ccc(OCCN3CCOCC3)cc2)c1 2.95%, O=C(CSc1nnc(Cc2cccs2)n1Cc1ccco1)Nc1ccc(Br)cc1 1.78%, COc1ccccc1C(=O)OCCc1ccccc1 -1.49%, COc1cc(OC)c2ccc(=O)oc2c1C(CCN1CCCC1)c1ccc(N(C)C)cc1 (centres undefined) -2.33%, O=C(C[n+]1cc(-c2ccc(F)cc2)n2c1CCC2)N1c2ccccc2Sc2ccccc21 -4.27%, COc1ccc(-c2c[n+](CC(=O)N3c4ccccc4Sc4ccccc43)c3n2CCC3)cc1 -5.85%, Cc1ccc(C)c(N2CCN(C(=O)C3CCCN(c4ncnc5c4nc4n5CCCCC4)C3)CC2)c1 (centres undefined) 223%, C[C@@]12C(=O)Nc3cc(F)c(F)cc3C(=O)N1[C@H]1c3cc(Cl)ccc3OC[C@@H]1[C@@H]2c1ccccc1 8.62%, O=C(C[n+]1cc(-c2ccc(Cl)cc2)n2c1CCC2)N1c2ccccc2Sc2ccccc21 9.2%, NC1=NC[C@H](Cc2ccc(O)cc2)N1CCc1cc(C(F)(F)F)cc(C(F)(F)F)c1 53%, Cc1ccc(-c2c[n+](CC(=O)N3c4ccccc4Sc4ccccc43)c3n2CCC3)cc1 -3.96%, COc1ccc2nc(NC(=O)c3cccs3)sc2c1 -2.84%

outcome, inactive:
Cc1ccc(O)c(C(=O)c2cnc3c(c2)CN(CCC(C)C)C(=O)N3)c1, COc1ccc(CNC(=O)C(C#N)c2nc3ccccc3nc2N2CCN(C)CC2)cc1 (centres undefined), CCCCN1Cc2cc(C(=O)c3cc(F)ccc3O)cnc2NC1=O
